NPC1 promoter act = NPC1 promoter activation; Potency, µM (top dose mostly 9.22 µM), for inactives: top-dose activation, hits mostly activators; 2.4% of 320,000 active; Huh7 NPC1 promoter luciferase reporter, 24 h; AID 485313; also: % of control where 0% means no effect; nearly all actives have a fitted effect of over 60% in size
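Luminescence read-out of NPC1 promoter-driven luciferase in stably transfected Huh7 cells; compounds delivered in DMSO and left 24 h at 37C, 5% CO2, qHTS titration format.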
ELG1 genotoxic = genotoxicity induction in ELG1-luciferase HEK293T cells | 1.3% of 330,000 active | AID 504466 | Potency, µM (highest dose often 46 µM), without a hit: at the top dose activity change, positive = activation, actives largely listed as activators | HEK293T ELG1-luciferase reporter, luminescence, 16 h; also: % of control where 0% means no effect; nearly all actives have a fitted effect of over 60% in size
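HEK293T cells expressing luciferase-tagged ELG1 were exposed to compound or DMSO vehicle for 16 hr at 37 °C and 5% CO2. Luciferase activity was then measured with ONE-Glo after 30 min at room temperature.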
Rab9 prom act = activates the Rab9 promoter | Huh7 Rab9 promoter-luciferase reporter, luminescence, 24 h | Potency, µM (titrated, usually from 9.22 µM), for inactives: at the top dose activation, negative = inhibition, usual class: activators | 2.8% of 320,000 active | AID 485297; also: % of control where 0% means no effect; nearly all actives have a fitted effect of over 60% in size
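Using Huh7 cells stably transfected with Rab9 promoter–luciferase, compounds were incubated 24 h at 37 °C, 5% CO2; luciferase luminescence was read 10 min after reagent addition.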
ELG1 repair inh = ELG1-dependent DNA repair inhibition | HEK293T ELG1-luciferase reporter, luminescence, 16 h; DNA damage induced by 5-fluorouridine | Potency, µM (series often up to 46.1 µM), for inactives: at the highest dose activity change, negative = inhibition, actives largely listed as inhibitors | 2.3% of 330,000 active; also: % is scaled to controls: 0 for no effect and ±100 for the full control effect; nearly all actives have a fitted effect of over 55% in size
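Reporter activity after DNA damage by 5-fluorouridine is monitored. Compound-treated cells incubate 16 hr at 37 °C, then ONE-Glo is added for 30 min before luminescence reading.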
SMN2 splice enh = enhancers of SMN2 splice variant expression | HEK293 SMN2-luciferase splicing reporter, luminescence, 30-36 h | Potency, µM (series often up to 46.1 µM), inactives show top-dose activity change, positive = activation, hits mostly activators | 2.8% of 210,000 active | AID 1458; also: % of control where 0% means no effect; nearly all actives have a fitted effect of over 55% in size
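HEK293 cells carry an SMN2 […]–luciferase reporter in which exon 7 inclusion puts luciferase in frame. Cells were plated 10-12 h before compound addition, then incubated 30-36 h at 37C. ONE-Glo luminescence was read; sodium butyrate at 4.5 mM final served as control.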
FLuc counter = inhibits or activates purified firefly luciferase, miR-21 counter-screen; AID 588342; purified FLuc, Km substrates, luminescence inhibition; 6.9% of 360,000 active; Potency, µM (doses to about 57.5 µM), inactives show at the top dose activity change, negative = inhibition, usual class: inhibitors;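 also: plate controls were vehicle for no effect and reference inhibitor for full effect; nearly all actives have a fitted effect of over 55% in size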
Target sequence (P08659 whole entry, looked up): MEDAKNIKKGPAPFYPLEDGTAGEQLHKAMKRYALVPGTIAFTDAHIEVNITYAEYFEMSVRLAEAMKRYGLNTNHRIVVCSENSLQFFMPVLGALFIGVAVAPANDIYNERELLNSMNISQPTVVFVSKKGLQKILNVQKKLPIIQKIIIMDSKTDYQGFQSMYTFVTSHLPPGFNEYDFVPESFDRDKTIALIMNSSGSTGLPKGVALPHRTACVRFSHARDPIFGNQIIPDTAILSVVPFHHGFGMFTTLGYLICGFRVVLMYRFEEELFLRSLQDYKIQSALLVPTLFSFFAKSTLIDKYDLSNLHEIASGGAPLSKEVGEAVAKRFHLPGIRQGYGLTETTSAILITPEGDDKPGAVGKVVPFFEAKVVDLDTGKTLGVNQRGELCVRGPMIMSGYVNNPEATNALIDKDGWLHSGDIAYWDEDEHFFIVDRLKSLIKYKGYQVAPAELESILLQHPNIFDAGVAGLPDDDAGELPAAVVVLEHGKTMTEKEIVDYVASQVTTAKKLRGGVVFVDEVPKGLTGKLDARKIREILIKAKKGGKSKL
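Biochemical qHTS of compounds, final roughly 60 µM downward over six points, against 10 nM purified firefly luciferase using Km concentrations of substrates (10 uM D-luciferin, 10 uM ATP) in Tris acetate pH 7.5 buffer; luminescence output.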
An asterisk follows results filed as active; u = inconclusive; x = no result given; [ ] = remark or other dose. Only some compounds are listed: those with a hit (about 9.4% of all), similar ones and a draw of the others. Calls follow the shape of the dose curve; as a rule, active = well fitted curve in the direction sought with a large enough effect; inconclusive = small, poorly fitted or top-dose-only effect, or another doubt; inactive = no such curve, though single readings can be large; an effect the other way counts as inactive or inconclusive. Potency is read from the fitted curve at half-maximal effect.

SMILES	NPC1 promoter act	ELG1 genotoxic	Rab9 prom act	ELG1 repair inh	SMN2 splice enh	FLuc counter
CCOC(=O)c1cc(-c2ccccc2)n(-c2cccc(C(=O)Nc3ccc(OCC)cc3)c2)c1C	x	x	x	x	x	-8%
Cc1ccc(-c2[nH]ncc2/C=N/n2c(COc3ccccc3C)nc3ccccc3c2=O)cc1	-4%	-4%	-4%	2.6µM*	u	2%
CNc1nc(-c2ccc3c(c2)CCN3C(=O)c2ccccc2F)cs1	1.6µM*	u	0.56µM*	u	13µM*	1.5µM*
COc1ccc(N2CCN(c3nc4ccc(C)cc4n4nnnc34)CC2)cc1	x	x	x	x	x	0%
COCCNC(=O)[C@H](C)/C=C/C(NC(=O)OCc1ccccc1)c1ccc(C(=O)OC)cc1 (some centres undefined)	x	x	x	x	-11%	x
O=C(CSc1nc2ccsc2c(=O)n1Cc1ccccc1Cl)NCc1ccc(F)cc1	x	x	x	x	0%	-9%
CC(=O)c1ccc(S(=O)(=O)Nc2cccc(-n3cnnn3)c2)cc1	0%	0%	0%	14%	x	2%
CCOC(=O)C(CC(=O)c1ccccc1)CC(=O)c1ccccc1	u	17%	23%	u	x	13µM*
Cc1cccc(C(=O)Nc2ccc(O)cc2C(=O)O)c1	1%	-1%	11%	8%	3%	21µM*
O=C(N[C@@]1(C(=O)O)C[C@@H]1c1ccccc1)c1ccccc1	x	x	x	x	-14%[9.22 µM]	x
CCC(=O)N1CCc2cc(Br)cc(S(=O)(=O)CCC(=O)N3CCN(c4ccccc4OC)CC3)c21	x	x	x	x	1%	-5%
Cc1cc(NC(=O)c2n[nH]c(=O)c3ccccc23)ccc1Br	u	u	5µM*	u	x	5%
CC(=O)Nc1ccc(OC(=O)CC2SC(=O)NC2=O)cc1 (centres undefined)	1%	1%	-1%	11%	4%	-4%
COc1cc(NC(=O)c2nnn(CC(=O)Nc3cc(C)ccc3C)c2N)cc(OC)c1	x	x	x	x	x	-2%
O=c1[nH][nH]c2c(N=Cc3ccccc3O)ccc(F)c12	0%	-6%	-8%	1%	x	19µM*
COc1ccc(-c2nnc(CSc3ncnc4sc5c(c34)CCC5)o2)cc1OC	-2%	23µM*	-3%	0%	-4%	11%
O=C(Nc1ccc2sccc2c1)c1ccc(Cl)s1	1.4µM*	1.5µM*	1µM*	u	7.1µM*	0.67µM*
COc1cccc(C(=O)Nc2cc(C(F)(F)F)ccc2Cl)c1	1%	-1%	1%	6%	-14%	u
CCCn1nnc(NC(=O)c2sc3ccccc3c2Cl)n1	u	9.2µM*	3.2µM*	u	u	27µM*
CC(Oc1ccccc1)C(=O)Nc1c(C(=O)Nc2cccc(F)c2)oc2ccccc12 (centres undefined)	x	x	x	x	5%	-1%
COC(=O)c1c(NC(=O)c2ccco2)sc(C(=O)Nc2ccc(F)cc2)c1C	1.6µM*	u	1.6µM*	u	u	-2%
CCn1c(COc2ccccc2OC)nc2ccccc21	5%	9%	4%	u	x	17µM*
COc1ccc(-c2csc(N3CCC(C(N)=O)CC3)n2)cc1	26%	7%	u	0%	x	21µM*
CC(C)(C)OC(=O)[C@H](C1N[C@@H](C(=O)O)C(C)(C)S1)N1C(=O)c2ccccc2C1=O (some centres undefined)	x	x	x	x	-1%[9.22 µM]	x
Cc1ccc(-c2csc(NC(=O)c3ccno3)n2)cc1	25%	u	28%	u	-20%	21µM*
SMILES	NPC1 promoter act	ELG1 genotoxic	Rab9 prom act	ELG1 repair inh	SMN2 splice enh	FLuc counter
COc1ccc(N2CCN(C(=O)C3CCN(S(=O)(=O)c4cn(C)cn4)CC3)CC2)cc1	x	x	x	x	x	-1%
O=C1CC(c2nnc(Cc3ccc(F)cc3)o2)CN1c1ccccc1 (centres undefined)	x	x	x	x	-4%	-1%
O=C(O)c1ccc(-c2nc3ccccc3s2)o1	u	12%	u	u	x	6µM*
c1ccc(Nc2ccccn2)nc1	-1%	0%	-3%	10%	x	5%
CC(C)c1nnc(NC(=O)c2sc3ccccc3c2Cl)s1	3.2µM*	19%	u	u	u	4.8µM*
Cc1c(Cl)c([N+](=O)[O-])nn1Cc1ccc(C(=O)N/N=C\c2cccc(Br)c2)o1	1%	-8%	-4%	u	10%	7.6µM*
Cc1ccc(-c2csc(NC(=O)CSC3=NCCS3)n2)cc1	12%	u	18%	u	19%	13µM*
COc1ccc(NC(=O)N(C)C[C@H]2Oc3c(NC(=O)Nc4ccc(C(F)(F)F)cc4)cccc3C(=O)N([C@H](C)CO)C[C@@H]2C)cc1	x	-13%	x	u	x	x
O[C@@H](c1cc(-c2ccc(Cl)cc2)nc2ccccc12)C1CCCCN1 (some centres undefined)	x	x	x	x	1%[9.22 µM]	x
Cc1ccc(N/N=C(\C#N)C(=O)c2ccsc2)cc1	22%	-5%	12%	u	x	u
Cc1ccc(-c2noc(CNC(=O)COc3cc(C)c(Br)c(C)c3)n2)cc1	x	x	x	x	15%	3%
Cc1c(Cl)cccc1NC(=O)N1CCN(C(=O)c2ccco2)CC1	0%	2%	9%	5%	x	-2%
O=C(OCc1ccccc1)c1ccccc1O	x	x	x	u	1%	x
CCOC(=O)C(/C(N)=N/C(=O)Nc1ccccc1)=C(\C)O	6%	4%	1%	-27%	-4%	6µM*
COc1ccc(CCNC(=O)c2ccc3ccccc3n2)cc1	6%	18µM*	22%	u	x	u
CCc1c(-c2ccccc2)nc2sc3c(c2c1N)CCCC3	26%	-4%	u	7%	x	1.7µM*
CCOC(=O)c1c(C)[nH]c(C)c1S(=O)(=O)NCC(=O)NCc1ccc(C)cc1	x	x	x	x	x	-1%
Cc1ccnc(NC(=O)c2cccc3ccccc23)c1	u	0%	u	-3%	x	2%
CC(C)Cc1nnc(NC(=O)CCC(=O)N2CCN(c3ccc([N+](=O)[O-])cc3)CC2)s1	-5%	-10%	-13%	9.2µM*	x	1%
Cc1ccc(NC2c3ncccc3C(=O)N2c2ccccc2C)cc1C (centres undefined)	5%	1%	-4%	11%	-3%	24µM*
COc1ccccc1C(=O)Nc1ccc2c(C)cc(=O)oc2c1	2µM*	u	1.6µM*	u	x	u

High-throughput results deposited in PubChem by National Center for Advancing Translational Sciences (NCATS).
